Measured values taken from PubChem BioAssay AID1159580 (chemical genetic matrix, 2015).
Several values for one entry are separate records, joined by “and”; a condition that tells them apart may be missing. Identical values can stand only once. Among all 5,500 compounds or so, about 2,000 (36%) were called active. About 18% were inconclusive and are not listed. Rule as the data show it: active = normalized growth mostly below about 0.91 (no sharp cut-off); inconclusive = no clear call, values can overlap the other calls; inactive = mostly above about 0.92. The list shows a part of the results.

Experiment: chemical genetic growth profiling, strain panel (AID 1159580);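 also: tested at 20 µM; growth read once vehicle control cultures reached saturation at 30 °C; 1 = growth at the plate median or of vehicle wells; lower values mean less growth of the strain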
Conditions: S. cerevisiae deletion strains, growth OD

Measured: normalized growth

COc1ccc(-c2cc(=O)c3c(O)cc(O[C@@H]4O[C@H](CO[C@H]5O[C@H](C)[C@@H](O)[C@H](O)[C@@H]5O)[C@@H](O)[C@H](O)[C@H]4O)cc3o2)cc1O
inactive: locus YAL021C, strain ccr4, hits give low values 1.01 | locus YAL026C, strain drs2, hits give low values 1.05 | locus YAL030W, strain snc1, hits give low values 1.02 | locus YBL061C, strain skt5, hits give low values 1.02 | locus YBR009C, strain hhf1, hits give low values 1.01 | locus YBR021W, strain FUR4, hits give low values 1.03 | locus YBR023C, strain chs3, hits give low values 1.01 | locus YBR171W, strain sec66, hits give low values 1.02 | locus YBR229C, strain ROT2, hits give low values 0.994 | locus YBR231C, strain swc5, hits give low values 1.02 | locus YBR279W, strain paf1, hits give low values 1.01 | locus YCL011C, strain gbp2, hits give low values 1.01 | locus YCL016C, strain dcc1, hits give low values 1.02 | locus YCL029C, strain bik1, hits give low values 0.986 | locus YCL061C, strain MRC1, hits give low values 1.01 | locus YCL069W, strain vba3, hits give low values 1.03 | locus YCR088W, strain abp1, hits give low values 1.01 | locus YDL005C, strain med2, hits give low values 1.02 | locus YDL035C, strain GPR1, hits give low values 0.983 | locus YDL040C, strain nat1, hits give low values 1 | locus YDL074C, strain BRE1, hits give low values 1.02 | locus YDL101C, strain DUN1, hits give low values 0.995 | locus YDL185W, strain tfp1, hits give low values 0.969 | locus YDL192W, strain arf1, hits give low values 0.985 | locus YDR001C, strain nth1, hits give low values 1.01 | locus YDR069C, strain doa4, hits give low values 1.02 | locus YDR101C, strain arx1, hits give low values 1 | locus YDR137W, strain rgp1, hits give low values 1.03 | locus YDR150W, strain NUM1, hits give low values 0.99 | locus YDR159W, strain sac3, hits give low values 1.02 | locus YDR162C, strain NBP2, hits give low values 0.972 | locus YDR195W, strain ref2 1.04 | locus YDR297W, strain sur2, hits give low values 1.01 | locus YDR318W, strain mcm21, hits give low values 1 | locus YDR334W, strain swr1, hits give low values 1.02 | locus YDR335W, strain msn5, hits give low values 1.01 | locus YDR388W, hits give low values 0.991 | locus YDR392W, strain spt3, hits give low values 0.987 | locus YDR502C, strain sam2, hits give low values 0.993 | locus YEL003W, strain gim4, hits give low values 1.02 | locus YEL037C, strain rad23, hits give low values 1.01 | locus YEL061C, strain CIN8 (second series), hits give low values 1.03 | locus YEL061C, strain CIN8, hits give low values 0.997 | locus YER015W, strain faa2, hits give low values 1.01 | locus YER016W, strain bim1, hits give low values 1.02 | locus YER110C, hits give low values 0.979 | locus YER111C, strain swi4, hits give low values 1 | locus YER155C, strain BEM2 (second series), hits give low values 1 | locus YER155C, strain BEM2, hits give low values 0.995 | locus YER167W, strain BCK2, hits give low values 0.981 | locus YFR010W, strain ubp6, hits give low values 1.02 | locus YGL078C, strain dbp3, hits give low values 1 | locus YGL086W, strain mad1, hits give low values 1.01 | locus YGL167C, strain pmr1, hits give low values 1.01 | locus YGL173C, strain kem1, hits give low values 1.04 | locus YGL227W, strain vid30, hits give low values 1.01 | locus YGL240W, strain doc1, hits give low values 1.04 | locus YGL248W, strain PDE1, hits give low values 0.999 | locus YGL253W, strain hxk2, hits give low values 1 | locus YGR078C, strain PAC10, hits give low values 1.01 | locus YGR135W, strain pre9, hits give low values 0.956 | locus YGR252W, strain gcn5, hits give low values 1.04 | locus YHR013C, strain ard1, hits give low values 1.02 | locus YHR027C, strain rpn1, hits give low values 1.02 | locus YHR030C, strain SLT2, hits give low values 0.985 and 1 | locus YHR079C, strain IRE1 (second series), hits give low values 0.991 | locus YHR079C, strain IRE1, hits give low values 0.996 | locus YHR094C, strain hxt1, hits give low values 0.977 | locus YHR129C, strain ARP1, hits give low values 0.988 | locus YHR142W, strain chs7, hits give low values 0.978 | locus YHR200W, strain rpn10, hits give low values 0.989 | locus YIL066C, strain RNR3, hits give low values 0.994 | locus YIL073C, strain SPO22, hits give low values 0.963 | locus YIL125W, strain kgd1, hits give low values 1.01 | locus YIR030C, strain dcg1, hits give low values 0.985 | locus YJL092W, strain hpr5, hits give low values 1.02 | locus YJL095W, strain BCK1 (second series), hits give low values 1.01 | locus YJL095W, strain BCK1, hits give low values 1.01 and 0.997 | locus YJL115W, strain asf1, hits give low values 1.03 | locus YJL129C, strain trk1, hits give low values 1.03 | locus YJL134W, strain LCB3, hits give low values 0.988 | locus YJL154C, strain vps35, hits give low values 1.02 | locus YJL164C, strain tpk1, hits give low values 1.02 | locus YJL166W, strain qcr8, hits give low values 1.02 | locus YJL168C, strain set2, hits give low values 1 | locus YJL187C, strain SWE1 (second series), hits give low values 1 | locus YJL187C, strain SWE1, hits give low values 1.01 | locus YJR043C, strain POL32, hits give low values 1.02 | locus YJR066W, strain TOR1, hits give low values 0.981
